Holding throughout (assay): DAPPL (digital affinity profiling via proximity ligation, sequencing); 10 mM Tris-HCl pH 7.5, 50 mM NaCl, 1 mM DTT, 4% glycerol, room temperature, 30 min; GST-TFs on glutathione beads, 16-mer random dsDNA library, 0.1% formaldehyde crosslink after washing; high values mean tight binding
Holding throughout (conditions): protein: recombinant; tags: N-terminal GST; dsDNA, one strand shown

One test addresses T1, FLI1 (Homo sapiens, UniProt Q01543 1-452).
T1 sequence: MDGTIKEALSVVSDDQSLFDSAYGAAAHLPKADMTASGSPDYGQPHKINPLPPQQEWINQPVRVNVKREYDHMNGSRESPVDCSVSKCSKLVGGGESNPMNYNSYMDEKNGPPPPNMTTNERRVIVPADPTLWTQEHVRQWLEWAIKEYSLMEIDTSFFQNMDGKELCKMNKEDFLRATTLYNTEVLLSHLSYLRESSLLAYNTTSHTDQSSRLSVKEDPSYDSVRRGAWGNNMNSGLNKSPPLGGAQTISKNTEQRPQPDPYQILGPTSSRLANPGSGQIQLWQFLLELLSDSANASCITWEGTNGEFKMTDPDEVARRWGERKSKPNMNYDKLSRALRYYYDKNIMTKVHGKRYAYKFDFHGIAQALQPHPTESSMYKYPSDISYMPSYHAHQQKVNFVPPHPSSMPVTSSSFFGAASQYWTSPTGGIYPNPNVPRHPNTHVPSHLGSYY
The gist of the method:
(§1)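 Pools were built from human transcription factors expressed in yeast as GST fusions, captured on glutathione beads and DNA-barcoded, along with a tag-only sample. Incubation with 200 nmole of a 16-mer random double-stranded DNA library lasted 30 min at room temperature in Tris/NaCl/DTT/glycerol buffer, and was followed by washing, 0.1% formaldehyde crosslinking, proximity ligation, PCR amplification and Illumina NextSeq500 sequencing. Binding signal is the quotient of each hexamer's read frequency for a factor and its frequency for the tag-only sample.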

Another test addresses T2, ELK1 (Homo sapiens, UniProt P19419 1-428).
T2 sequence: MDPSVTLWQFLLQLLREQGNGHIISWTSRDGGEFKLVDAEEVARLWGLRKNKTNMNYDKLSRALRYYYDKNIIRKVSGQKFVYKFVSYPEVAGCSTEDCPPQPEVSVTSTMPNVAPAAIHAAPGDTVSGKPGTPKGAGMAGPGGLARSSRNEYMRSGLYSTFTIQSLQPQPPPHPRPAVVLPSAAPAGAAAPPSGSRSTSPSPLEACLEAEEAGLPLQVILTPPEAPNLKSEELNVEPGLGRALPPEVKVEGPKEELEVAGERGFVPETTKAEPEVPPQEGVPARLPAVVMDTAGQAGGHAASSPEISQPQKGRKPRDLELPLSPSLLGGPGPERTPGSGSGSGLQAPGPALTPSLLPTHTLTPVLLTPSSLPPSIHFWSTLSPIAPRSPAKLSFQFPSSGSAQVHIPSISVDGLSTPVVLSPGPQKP
An outline of the steps: as §1

A further test addresses T3, GABPA (Homo sapiens, UniProt Q06546 1-454).
T3 sequence: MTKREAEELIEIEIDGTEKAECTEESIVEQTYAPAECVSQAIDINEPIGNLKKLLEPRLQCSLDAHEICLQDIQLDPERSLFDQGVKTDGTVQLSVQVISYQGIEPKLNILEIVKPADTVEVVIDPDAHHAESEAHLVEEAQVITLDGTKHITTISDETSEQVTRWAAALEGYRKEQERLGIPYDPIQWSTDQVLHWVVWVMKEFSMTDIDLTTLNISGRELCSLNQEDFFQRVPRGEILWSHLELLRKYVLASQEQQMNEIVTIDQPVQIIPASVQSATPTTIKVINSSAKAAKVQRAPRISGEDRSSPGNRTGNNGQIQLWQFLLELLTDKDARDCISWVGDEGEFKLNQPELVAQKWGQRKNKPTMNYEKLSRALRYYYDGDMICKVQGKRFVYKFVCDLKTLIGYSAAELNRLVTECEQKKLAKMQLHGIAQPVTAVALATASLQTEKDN
An outline of the steps: as §1

In a further test the target is T4, ERG (Homo sapiens, UniProt P11308 1-479).
T4 sequence: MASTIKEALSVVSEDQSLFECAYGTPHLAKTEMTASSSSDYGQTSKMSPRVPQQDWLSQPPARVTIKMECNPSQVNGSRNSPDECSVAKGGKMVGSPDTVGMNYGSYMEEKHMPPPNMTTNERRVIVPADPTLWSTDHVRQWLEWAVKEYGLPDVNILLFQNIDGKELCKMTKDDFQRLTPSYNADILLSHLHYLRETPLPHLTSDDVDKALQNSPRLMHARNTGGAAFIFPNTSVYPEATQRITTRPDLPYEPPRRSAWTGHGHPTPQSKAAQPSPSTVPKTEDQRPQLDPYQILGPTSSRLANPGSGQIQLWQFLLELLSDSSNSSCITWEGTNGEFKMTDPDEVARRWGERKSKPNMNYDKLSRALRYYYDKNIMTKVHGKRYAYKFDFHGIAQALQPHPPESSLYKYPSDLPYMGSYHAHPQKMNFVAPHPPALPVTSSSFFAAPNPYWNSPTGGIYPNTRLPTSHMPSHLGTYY
The gist of the method:
as §1

A further test addresses ELF1 (Homo sapiens, UniProt P32519 1-619). An outline of the steps:
as §1

Another test addresses T5, EHF (Homo sapiens, UniProt Q9NZC4 1-300).
T5 sequence: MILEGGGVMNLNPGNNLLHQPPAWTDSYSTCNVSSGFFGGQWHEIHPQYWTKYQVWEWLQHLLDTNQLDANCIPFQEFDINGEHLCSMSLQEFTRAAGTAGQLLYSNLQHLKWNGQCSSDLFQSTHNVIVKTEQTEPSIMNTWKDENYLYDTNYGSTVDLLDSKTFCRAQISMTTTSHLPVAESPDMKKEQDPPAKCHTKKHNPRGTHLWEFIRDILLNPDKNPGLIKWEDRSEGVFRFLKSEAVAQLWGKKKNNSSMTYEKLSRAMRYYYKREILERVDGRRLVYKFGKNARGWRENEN
An outline of the steps: as §1

Another test deals with SPI1 (Homo sapiens, UniProt P17947 1-270). An outline of the steps:
as §1

The target of the next test is SPIB (Homo sapiens, UniProt Q01892 1-262). The gist of the method:
as §1

Another test addresses T6, ELK3 (Homo sapiens, UniProt P41970 1-407).
T6 sequence: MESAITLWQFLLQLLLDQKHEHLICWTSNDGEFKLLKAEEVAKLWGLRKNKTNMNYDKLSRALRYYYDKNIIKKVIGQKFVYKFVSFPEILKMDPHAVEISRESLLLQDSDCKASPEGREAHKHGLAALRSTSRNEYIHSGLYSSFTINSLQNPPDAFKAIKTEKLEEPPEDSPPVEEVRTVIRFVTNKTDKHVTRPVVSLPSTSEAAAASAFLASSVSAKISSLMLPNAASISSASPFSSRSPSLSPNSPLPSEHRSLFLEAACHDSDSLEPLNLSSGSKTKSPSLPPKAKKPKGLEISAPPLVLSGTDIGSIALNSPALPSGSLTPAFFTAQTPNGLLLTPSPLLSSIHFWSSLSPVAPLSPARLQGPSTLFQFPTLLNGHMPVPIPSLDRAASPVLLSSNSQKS
An outline of the steps:
as §1

The results in this text go back to paper PMC7862700, “An all-to-all approach to the identification of sequence-specific readers for epigenetic DNA modifications on cytosine”.

Chain of ELF1 (P32519 whole entry): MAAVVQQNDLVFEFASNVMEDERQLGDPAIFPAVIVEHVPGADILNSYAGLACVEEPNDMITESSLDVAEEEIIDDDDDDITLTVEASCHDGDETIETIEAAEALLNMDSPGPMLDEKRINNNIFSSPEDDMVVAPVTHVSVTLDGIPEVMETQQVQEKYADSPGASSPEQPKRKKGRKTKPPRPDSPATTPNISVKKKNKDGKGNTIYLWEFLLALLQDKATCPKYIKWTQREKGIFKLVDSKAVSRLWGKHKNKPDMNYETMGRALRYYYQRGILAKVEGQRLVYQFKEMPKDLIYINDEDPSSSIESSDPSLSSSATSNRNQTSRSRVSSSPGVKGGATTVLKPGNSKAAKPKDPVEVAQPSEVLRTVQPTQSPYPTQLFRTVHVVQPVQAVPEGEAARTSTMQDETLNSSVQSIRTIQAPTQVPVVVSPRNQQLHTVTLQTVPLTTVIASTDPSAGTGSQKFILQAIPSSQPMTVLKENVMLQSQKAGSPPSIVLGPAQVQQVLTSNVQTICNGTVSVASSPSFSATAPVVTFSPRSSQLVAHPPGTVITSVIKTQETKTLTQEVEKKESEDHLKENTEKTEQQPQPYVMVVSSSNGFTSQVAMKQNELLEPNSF
Chain of SPIB (Q01892 whole entry): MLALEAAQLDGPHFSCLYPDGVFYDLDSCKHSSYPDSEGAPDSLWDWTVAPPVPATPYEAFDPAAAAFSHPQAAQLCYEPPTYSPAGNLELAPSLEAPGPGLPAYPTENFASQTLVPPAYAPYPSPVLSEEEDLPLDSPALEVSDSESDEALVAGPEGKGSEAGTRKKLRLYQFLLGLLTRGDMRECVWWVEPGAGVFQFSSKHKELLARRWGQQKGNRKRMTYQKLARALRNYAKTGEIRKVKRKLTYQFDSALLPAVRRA

With TTAGTT, the binding signal is 1.36 fold enrichment (6-mer frequency, TF over GST control) with FLI1; 1.38 fold enrichment (6-mer frequency, TF over GST control) in the test with ELK1; 1.18 fold enrichment (6-mer frequency, TF over GST control) in the test with GABPA; 1.24 fold enrichment (6-mer frequency, TF over GST control) in the test with ERG; 1.31 fold enrichment (6-mer frequency, TF over GST control) with ELF1; 1.3 fold enrichment (6-mer frequency, TF over GST control) in the test with EHF. Besides, the binding signal with SPI1 was 1.27 fold enrichment (6-mer frequency, TF over GST control); with SPIB, 1.31 fold enrichment (6-mer frequency, TF over GST control); with ELK3, 1.31 fold enrichment (6-mer frequency, TF over GST control).
On to TCTTTC, for which the binding signal was 1.43 fold enrichment (6-mer frequency, TF over GST control) with FLI1; 1.27 fold enrichment (6-mer frequency, TF over GST control) with ELK1; 1.41 fold enrichment (6-mer frequency, TF over GST control) in the test with GABPA; 1.3 fold enrichment (6-mer frequency, TF over GST control) with ERG; 1.37 fold enrichment (6-mer frequency, TF over GST control) with ELF1; 1.43 fold enrichment (6-mer frequency, TF over GST control) with EHF. The binding signal with SPI1 was 1.51 fold enrichment (6-mer frequency, TF over GST control); with SPIB it was 1.41 fold enrichment (6-mer frequency, TF over GST control); with ELK3, 1.39 fold enrichment (6-mer frequency, TF over GST control).
Regarding AAACCA, the binding signal with FLI1 is 1.13 fold enrichment (6-mer frequency, TF over GST control); in the test with ELK1, 1.11 fold enrichment (6-mer frequency, TF over GST control); with GABPA, 1.14 fold enrichment (6-mer frequency, TF over GST control); with ERG it was 1.19 fold enrichment (6-mer frequency, TF over GST control); with ELF1, 1.18 fold enrichment (6-mer frequency, TF over GST control); in the test with EHF it was 1.17 fold enrichment (6-mer frequency, TF over GST control). Also, the binding signal with SPI1 was 1.07 fold enrichment (6-mer frequency, TF over GST control); with SPIB, 1.16 fold enrichment (6-mer frequency, TF over GST control); in the test with ELK3, 1.18 fold enrichment (6-mer frequency, TF over GST control).
As for CTCAAC, the binding signal in the test with FLI1 is 1.25 fold enrichment (6-mer frequency, TF over GST control); with ELK1, 1.32 fold enrichment (6-mer frequency, TF over GST control); in the test with GABPA, 1.33 fold enrichment (6-mer frequency, TF over GST control); with ERG, 1.24 fold enrichment (6-mer frequency, TF over GST control); in the test with ELF1 it was 1.26 fold enrichment (6-mer frequency, TF over GST control); with EHF it was 1.18 fold enrichment (6-mer frequency, TF over GST control). The binding signal was 1.18 fold enrichment (6-mer frequency, TF over GST control) in the test with SPI1; 1.19 fold enrichment (6-mer frequency, TF over GST control) in the test with SPIB; 1.28 fold enrichment (6-mer frequency, TF over GST control) with ELK3.
For the sequence ATACAA, the binding signal with FLI1 was 1.19 fold enrichment (6-mer frequency, TF over GST control); in the test with ELK1, 1.15 fold enrichment (6-mer frequency, TF over GST control); with GABPA, 1.14 fold enrichment (6-mer frequency, TF over GST control); with ERG, 1.1 fold enrichment (6-mer frequency, TF over GST control); in the test with ELF1, 1.21 fold enrichment (6-mer frequency, TF over GST control); with EHF, 1.15 fold enrichment (6-mer frequency, TF over GST control). Further, the binding signal with SPI1 is 1.07 fold enrichment (6-mer frequency, TF over GST control); in the test with SPIB, 1.09 fold enrichment (6-mer frequency, TF over GST control); in the test with ELK3, 1.31 fold enrichment (6-mer frequency, TF over GST control).
As for GGTCTT, the binding signal in the test with FLI1 is 1.14 fold enrichment (6-mer frequency, TF over GST control); with ELK1, 1.11 fold enrichment (6-mer frequency, TF over GST control); in the test with GABPA, 1.14 fold enrichment (6-mer frequency, TF over GST control); with ERG, 1.09 fold enrichment (6-mer frequency, TF over GST control); with ELF1, 1.19 fold enrichment (6-mer frequency, TF over GST control); in the test with EHF, 1.1 fold enrichment (6-mer frequency, TF over GST control). Besides, the binding signal with SPI1 was 1.18 fold enrichment (6-mer frequency, TF over GST control); with SPIB it was 1.23 fold enrichment (6-mer frequency, TF over GST control); in the test with ELK3 it was 1.15 fold enrichment (6-mer frequency, TF over GST control).
In the case of CTTTTC, the binding signal with FLI1 is 1.44 fold enrichment (6-mer frequency, TF over GST control); in the test with ELK1, 1.51 fold enrichment (6-mer frequency, TF over GST control); with GABPA, 1.34 fold enrichment (6-mer frequency, TF over GST control); with ERG it was 1.43 fold enrichment (6-mer frequency, TF over GST control); in the test with ELF1, 1.38 fold enrichment (6-mer frequency, TF over GST control); with EHF, 1.39 fold enrichment (6-mer frequency, TF over GST control). Also, the binding signal with SPI1 is 1.65 fold enrichment (6-mer frequency, TF over GST control); with SPIB, 1.53 fold enrichment (6-mer frequency, TF over GST control); with ELK3 it was 1.23 fold enrichment (6-mer frequency, TF over GST control).
Turning to TTTCTA, the binding signal was 1.3 fold enrichment (6-mer frequency, TF over GST control) with FLI1; 1.39 fold enrichment (6-mer frequency, TF over GST control) in the test with ELK1; 1.29 fold enrichment (6-mer frequency, TF over GST control) in the test with GABPA; 1.34 fold enrichment (6-mer frequency, TF over GST control) in the test with ERG; 1.28 fold enrichment (6-mer frequency, TF over GST control) with ELF1; 1.36 fold enrichment (6-mer frequency, TF over GST control) with EHF. In addition, the binding signal was 1.36 fold enrichment (6-mer frequency, TF over GST control) in the test with SPI1; 1.19 fold enrichment (6-mer frequency, TF over GST control) with SPIB; 1.26 fold enrichment (6-mer frequency, TF over GST control) with ELK3.
